# Screening data deposited in PubChem BioAssay by National Center for Advancing Translational Sciences (NCATS).
# RE007 growth inh – less growth of the S. pombe RE007 Vpr strain. S. pombe RE007 Vpr strain, BacTiter-Glo ATP luminescence, 24 h. Potency, µM (doses to about 92.2 µM), without a hit: top-dose activity change, negative = less growth, actives largely listed as inhibitors. actives 0.21% (n = 360,000); active means well fitted falling curve with a large enough effect; inconclusive means small, poorly fitted or top-dose-only effect; inactive means no such curve, though single readings can be large or run the other way; further: nearly all actives have a fitted effect of over 50% in size
#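 Fission yeast RE007 carrying one integrated HIV-1 vpr copy, seeded at OD 0.01 in PMG+AL medium with 23 nL pinned compound. Grown 24 h at 30 degrees; viability read by BacTiter-Glo luminescence after 5 min.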
# LmPK inh – inhibitors of Leishmania mexicana pyruvate kinase. Potency, µM (doses to about 57.5 µM), without a hit: top-dose activity change, negative = inhibition, most hits filed as inhibitors. actives 0.37% (n = 290,000). purified LmPK, Kinase-Glo ATP luminescence, 1 h
#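 ATP generated from ADP (0.1 mM) and PEP (0.5 mM) by 0.1 nM LmPK over 1 h at room temperature (pH 7.2 imidazole buffer) was detected by coupled luciferase luminescence. Values were normalized to uninhibited and no-enzyme wells.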
# Giardia FBPA inh – inhibitors of Giardia lamblia fructose-1,6-bisphosphate aldolase | A8B2U2 | purified Giardia FBPA | Potency, µM (top dose mostly 59.6 µM), inactives show top-dose activity, negative = inhibition, most hits filed as inhibitors | actives 0.71% (n = 290,000) | AID 2451; further: nearly all actives have a fitted effect of over 55% in size
# Target sequence (A8B2U2 whole entry, looked up): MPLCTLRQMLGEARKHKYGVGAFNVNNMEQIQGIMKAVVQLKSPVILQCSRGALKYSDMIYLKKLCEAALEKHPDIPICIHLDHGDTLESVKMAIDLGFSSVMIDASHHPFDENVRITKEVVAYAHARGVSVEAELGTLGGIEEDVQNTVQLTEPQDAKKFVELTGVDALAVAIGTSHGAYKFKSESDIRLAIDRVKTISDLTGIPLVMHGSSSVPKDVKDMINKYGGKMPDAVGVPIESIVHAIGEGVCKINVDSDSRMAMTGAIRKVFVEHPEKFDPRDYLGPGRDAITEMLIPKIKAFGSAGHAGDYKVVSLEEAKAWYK
#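 40 nM FBPA preincubated 10 min at RT with compound (up to 57.5 uM final), then substrate plus GAPDH/TPI/NAD/arsenate coupling and diaphorase/resazurin added. Fluorescence read after 20 min at RT, 525/598 nm.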
# TbPYK inhibitor – inhibitors of Trypanosoma brucei pyruvate kinase | actives 0.12% (n = 410,000) | TbPYK enzyme, Kinase-Glo Plus ATP luminescence, 45 min | Potency, µM (titrated, usually from 76.8 µM), without a hit: top-dose activity, negative = inhibition, usual class: inhibitors; further: nearly all actives have a fitted effect of over 50% in size
#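 Enzyme and substrate buffer are dispensed first and compound is pin-transferred. ADP at 130 uM final then starts the reaction, which runs 45 min at room temperature. Detection reagent is added for 10 min before luminescence is imaged.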
# Numbers without * were called inactive; ? = inconclusive; / = no result shown; [ ] = another dose, or the depositor's remark. Rows were chosen to be rich in hits. Some 0.95% of all compounds tested hit in one or more screens of this group. Unless noted, the call rests on the fitted dose curve; in most records, active means well fitted curve in the direction sought with a large enough effect; inconclusive means small, poorly fitted or top-dose-only effect, or another doubt; inactive means no such curve, though single readings can be large; an effect the other way counts as inactive or inconclusive. On the % scale 0 is the no-effect control and ±100 the full control effect; potency means the concentration at half of the fitted maximal effect.
SMILES,RE007 growth inh,LmPK inh,Giardia FBPA inh,TbPYK inhibitor
Cc1cccc(NC(=O)c2ccc([N+](=O)[O-])s2)n1,16µM*,1%,-19%,1%
COc1cccc(CN(C)CC(=O)Nc2cccc(S(=O)(=O)N(C)c3ccccc3)c2)c1OC,-20%,/,/,0%
Cc1ccccc1-n1sc2cc(F)ccc2c1=O,-92%,21%,?,8.9µM*
COc1cc(N2C(=O)C=CC2=O)ccc1N1C(=O)C=CC1=O,-11%,/,/,4.5µM*
CC(=O)N(Cc1ccc(F)cc1)C1=C(NCc2ccccc2)C(=O)c2ccccc2C1=O,7.1µM*,-2%,?,-2%
Cn1cccc1/C=N/n1c(-c2ccccc2)n[nH]c1=S,18%,7.9µM*,-13%,?
CC(=O)Nc1ccc(-c2cc(N)n(-c3ccccc3)n2)cc1,4%,16µM*,-20%,-27%
CN(Cc1nc(C(c2ccccc2)c2ccccc2)no1)CC1COCCO1 (stereo not given),23%,14µM*,-19%,4%
CCOc1ccc(NC(=O)/C=C/c2ccccc2)c([N+](=O)[O-])c1,-1%,-1%,1%,-3%
Cc1ccc(NC(=O)c2cc(N3C(=O)C=CC3=O)ccc2N2CCOCC2)cc1Cl,7.9µM*,18%,-12%,0%
COc1cc(/C=N/n2nnnc2N)ccc1OCc1c(C)no[n+]1[O-],5%,-2%,2%,-6%
Cc1cccc(N(C)C(=O)CCS(=O)(=O)c2ccc3c(c2)oc(=O)n3C)c1,/,/,/,1%
CCCCCCCCCCCCC/C=C/[C@@H](O)C(CO)NC(C)=O (stereo not given in full),/,/,-2%,/
C=CCCN(Cc1ccc(OC)cc1)S(=O)(=O)c1ccccc1Br,/,/,8%,/
CN1C=C/C(=C\c2cc[n+](C)c3ccccc23)c2ccccc21,3.2µM*,-2%,?,-19%
CCSC1=NC2(CCCCC2)Nc2sc3c(c21)CCCC3,40µM*,24%,-29%,-24%
CC(=O)c1ccc(NC(=O)CNCc2cccs2)cc1,1%,-3%,?,19%
Cc1ccccc1/C=C/C(=O)c1ccc([N+](=O)[O-])o1,8.9µM*,/,/,-8%
CC1(C)Cc2nc3oc4c(=S)nc[nH]c4c3cc2CO1,-14%,9%,11µM*,?
CN=c1scc(C)n1/N=C/c1ccc(O)cc1O,?,-28%,-3%,-15%
CC1=C(C(=O)Nc2cccnc2)C(c2cccc(F)c2)n2nc(SCc3ccccc3F)nc2N1 (stereo not given),/,/,/,2%
Cc1ccc(NC(=O)c2ccoc2C)cc1C,-21%,14µM*,-7%,-24%
COc1cc(O)oc1C=Nc1ccc(C(=O)O)cc1,?,25µM*,-6%,?
O=C(Nc1ccccc1)Nc1ccc(C(=O)N2CCOCC2)cc1,-25%,13µM*,0%,?
CC(C)=C1C2C=CC1C1C(=O)N(c3ccc4c(c3)OCO4)C(=O)C21 (stereo not given),32µM*,9%,-22%,-3%
SMILES,RE007 growth inh,LmPK inh,Giardia FBPA inh,TbPYK inhibitor
C=C/C=C/CC1=C(C)[C@@H](OC(=O)[C@@H]2[C@@H](/C=C(\C)C(=O)OC)C2(C)C)CC1=O (tested in a mixture with another compound),/,/,/,-4%
N#Cc1nc(NCCCCO)nc(Nc2ccccc2)n1,/,/,2%,/
CCc1[nH]c(=S)c(C#N)c2c1CCCC2,55%,17%,0%,16µM*
CCOc1ccc(NC(=O)c2cc(S(=O)(=O)N3CCCCCC3)cn2C)cc1,/,/,/,-10%
O=C1N/C(=C\c2ccc(O)cc2)C(=O)c2ccccc21,-27%,10µM*,?,?
O=C(O)c1cccc(-c2csc(C(O)(c3ccccc3)C(F)(F)F)n2)c1 (stereo not given),9%,/,/,-8%
Cc1cc([C@](C)(N)C(=O)O)ccc1P(=O)(O)O,/,/,-12%,/
CCCCCC(O)/C=C/C=C\CCCCCCCC(=O)O (stereo not given),/,/,3%,/
CC(C)NC(=O)c1ccc2c3n(nc2c1)-c1ccccc1CO3,-30%,13µM*,6%,?
O=C(c1cc(-c2ccco2)nn1-c1cccc(Cl)c1)N1CCCCC1,16%,-25%,2%,10µM*
Cc1cccc(CNc2ccnc(-c3ccccc3Cl)n2)c1,/,/,-4%,/
COC(=O)c1sc(=S)sc1C(=O)OC,32µM*,3%,-6%,-12%
CO/N=C(/C(=O)N[C@@H]1C(=O)N2C(C(=O)OC(C)OC(C)=O)=C(COC(N)=O)CS[C@H]12)c1ccco1 (stereo not given in full),/,/,/,0%
